HP1b chromo inh – inhibitors of HP1-beta chromodomain binding to methylated histone tails; P83916; AlphaScreen HP1-beta / biotin-H3K9me3 peptide binding; Potency, µM (highest dose often 114 µM), inactives show top-dose activity change, negative = inhibition, most hits filed as inhibitors; hit rate 0.56% among 390,000; AID 540317; also: nearly all actives have a fitted effect of over 70% in size
Target sequence (P83916 whole entry, looked up): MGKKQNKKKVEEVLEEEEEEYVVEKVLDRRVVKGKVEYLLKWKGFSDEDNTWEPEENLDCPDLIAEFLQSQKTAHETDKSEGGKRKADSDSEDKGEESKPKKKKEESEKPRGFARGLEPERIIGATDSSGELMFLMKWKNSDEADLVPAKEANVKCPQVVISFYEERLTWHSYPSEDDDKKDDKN
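HP1-beta protein (50 nM final) preincubated 30 min at room temperature with biotinylated H3(1-18)K9me3 peptide (50 nM) in PBS pH 7.4, 0.01% Tween-20, then compound added for 30 min. AlphaScreen streptavidin donor/nickel chelate acceptor beads (10 ug/mL final), 30 min dark, luminescence read.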
BAZ2B inh – inhibitors of human BAZ2B bromodomain; Q9UIF8; AlphaScreen BAZ2B-H3K14Ac peptide displacement; Potency, µM (highest dose often 114 µM), for inactives: top-dose activity change, negative = inhibition, hits mostly inhibitors; hit rate 4.4% among 360,000; AID 504333; also: % is scaled to controls: 0 for no effect and ±100 for the full control effect; nearly all actives have a fitted effect of over 60% in size
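AlphaScreen displacement: compounds (up to 110uM) incubated 30 min at room temperature with a preformed 50 nM BAZ2B/50 nM biotinylated H3K14Ac peptide complex in PBS pH 7.4 with Tween-20. Donor and acceptor beads at 10 ug/mL final added, 20 min light-protected before reading.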
JMJD2A Tudor inh – inhibitors of human JMJD2A Tudor domain. AlphaScreen JMJD2A-Tudor / H3K4me3 peptide binding. AID 504339. O75164. Potency, µM (series often up to 114 µM), without a hit: at the highest dose activity change, negative = inhibition, actives largely listed as inhibitors. hit rate 4.4% among 390,000; also: % is scaled to controls: 0 for no effect and ±100 for the full control effect; nearly all actives have a fitted effect of over 50% in size
Sfp inh – Sfp phosphopantetheinyl transferase inhibition | Potency, µM, for the others: largest response in the series, negative = inhibition, usual class: inhibitors | hit rate 3.5% among 310,000 | Biochemical Sfp PPTase activity, qHTS | AID 1490;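 also: the enzyme is Sfp with the accession as filed and its product quenches rhodamine fluorescence; 0% = enzyme reaction without inhibitor and -100% = no enzyme wells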
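Fluorescence-quenching assay: 15 nM Sfp-PPTase preincubated 15 min at room temperature with compound, then 5 uM rhodamine-CoA and 12.5 uM BHQ-2-labelled YbbR peptide added. Fluorescence (ex 525/em 598 nm) read at start and after 30 min; difference gives rate.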
G9a block – G9a (human) methyltransferase inhibition; Q96KQ7; G9a H3K9 monomethylation, AlphaScreen, 2 h; Potency, µM (highest dose often 102 µM), inactives show at the top dose activity, negative = inhibition, usual class: inhibitors; hit rate 8.8% among 350,000; AID 504332; also: % is scaled to controls: 0 for no effect and ±100 for the full control effect; nearly all actives have a fitted effect of over 75% in size
Target sequence (Q96KQ7 913-1193 limits assumed): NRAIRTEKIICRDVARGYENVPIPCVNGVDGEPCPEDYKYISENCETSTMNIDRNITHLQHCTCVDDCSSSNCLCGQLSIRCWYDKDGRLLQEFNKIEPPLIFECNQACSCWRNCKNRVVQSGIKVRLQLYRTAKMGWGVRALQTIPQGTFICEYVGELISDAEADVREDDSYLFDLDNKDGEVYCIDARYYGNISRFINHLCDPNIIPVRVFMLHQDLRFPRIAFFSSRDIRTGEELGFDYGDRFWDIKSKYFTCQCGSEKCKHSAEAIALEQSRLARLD
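G9a (20 nM) was preincubated 15 min with compound, then reacted 2 h at room temperature with 500 nM biotin-H3K9 peptide and 20 µM SAM. Monomethyl-H3K9 detected by AlphaScreen using anti-H3K9me1 antibody.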
* marks the source's active call; other numbers are inactive results; u = inconclusive; x = no result given; [ ] = dose if it differs, or a comment. This is a sample that favours compounds with a hit; in the whole collection about 12% have one here. Calls follow the shape of the dose curve; as a rule, active = well fitted curve in the direction sought with a large enough effect; inconclusive = small, poorly fitted or top-dose-only effect, or another doubt; inactive = no such curve, though single readings can be large; an effect the other way counts as inactive or inconclusive. Potency is read from the fitted curve at half-maximal effect.

SMILES | HP1b chromo inh | BAZ2B inh | JMJD2A Tudor inh | Sfp inh | G9a block
O=[N+]([O-])c1ccc(OCCCCN2CCCCC2)cc1 | 31% | 0% | 4% | 18% | u
Cc1nc(N2CCOCC2)c2nc(-c3ccccc3)n(CCN(C)C)c2n1 | x | x | x | 1% | x
COc1ccc(-c2oc(=O)c3cc(OC)c(OC)cc3c2C#CC2(O)CCCCC2)cc1 | 8% | x | -7% | x | x
O=C(Nc1ccc2c(c1)OCO2)N1CCCc2ccccc21 | 15% | -16% | -7% | 1% | 56µM*
COC(c1ccccc1Br)C(C)/C=C/CCO (configuration not stated) | x | x | x | 5% | x
COc1ccc(N2CCN(C(=O)C(=O)c3cn(CC(=O)N4CCOCC4)c4ccccc34)CC2)cc1 | 8% | -17% | -26% | 1% | x
Cn1c(=O)c2cc(S(=O)(=O)NC(C(=O)Nc3cccnc3)c3ccccc3)ccc2n(C)c1=O (configuration not stated) | 43% | 8% | -12% | -7% | 8.9µM*
CCOC(=O)c1c(S(=O)(=O)NCC(=O)Nc2ccc(C(C)=O)cc2)c(C)n(C)c1C | 48% | -8% | -10% | x | 6%[59 µM]
C#CCOc1c(Cl)cc(/C=C2/C(=O)ON=C2C)cc1OCC | 4% | -36% | -13% | 79µM* | 40µM*
CCOC(=O)C1CCN(C(=S)NC(=O)c2cccs2)CC1 | u | -22% | -35% | -7% | 40µM*
CC1=NCCN1S(=O)(=O)c1cc([N+](=O)[O-])ccc1Cl | -16% | -14% | -1% | 14% | 45µM*
CC(C)Cn1cc(NC(=O)NCc2ccccc2Cl)c2ccccc2c1=O | 42% | 8%[57.1 µM] | -23% | x | u
COC(=O)c1ccc(N/N=C/c2cc([N+](=O)[O-])cc(OC)c2O)cc1 | 29% | -16% | -18% | -15% | u
O=C(N/N=C/c1ccccn1)c1cc(-c2cccc3ccccc23)n[nH]1 | u | -2% | u | 10% | 29%
CCOC(=O)CC1C(=O)NCCN1c1nc2ccc(C)cn2c(=O)c1/C=C1\SC(=S)N(C(C)CC)C1=O (configuration not stated) | x | 28µM* | x | u | x
CCCNC(=O)Nc1ccccc1SC | 20% | -18% | -16% | -15% | 40µM*
Cc1ccc(C(=O)O)cc1Nc1nc2ccccc2n2nnnc12 | 1% | u | 32µM* | x | 5%[59 µM]
Cc1ccc(-n2c(O)cnc2Nc2nc(C)cc(C)n2)cc1 | 9% | -37% | u | -14% | 48%[12.7 µM]
CC(C)(C)c1ccc(OCC(=O)NN2Cc3ccccc3C2=N)cc1 | 52% | -14% | -2% | 19% | 50µM*
CCN(CC)CCC(=O)Nc1cccc2c1C(=O)c1ccccc1C2=O | -23% | u | u | 0% | 40µM*
CCSc1cc(N2CCCC2)nc(-c2ccc(Cl)cc2)n1 | 199% | 8% | 17% | x | -10%[0.501 µM]
c1ccc(C2Nc3cccc4cccc(c34)N2)cc1 | u | u | u | 28µM* | 13µM*
C=CC(=O)Nc1ccc(CN2C(=O)N(c3c(Cl)c(OC)cc(OC)c3Cl)Cc3cnc(NCCCCN(CC)CC)nc32)cc1 | u | x | 56µM* | x | x
Cc1ccc(-c2csc3nc4c5ccccc5c(NCCCN(C)C)nn4c(=O)c23)cc1 | -20% | 13% | 5% | u | 35µM*
O=C(C1=C(O)C(=O)N(c2nc3ccc(Cl)cc3s2)C1c1ccco1)c1ccco1 (configuration not stated) | 28µM* | 45µM* | 13µM* | x | u
COc1cccc(/C=N/N2C(=O)NC3(CCCCC3)C2=O)c1O | 17% | 3% | -27% | 3% | 16µM*
CCN(CC)c1ccc(NC(=O)C2CC3CCC2C3)cc1 (configuration not stated) | u | -68% | 79µM* | -18% | 6.3µM*
